Only a selection was taken, and hits are over-represented in it overall.
HEK293 cAMP cs: qHTS Assay for Agonists of the Thyroid Stimulating Hormone Receptor: Activators of Intracellular cAMP Concentrations in Parental HEK 293. Potency, µM (highest dose often 57.1 µM), for the others: at the top dose activation, actives largely listed as activators. 73,000 compounds, 2.5% hits. parental HEK293 CNG cAMP sensor, membrane potential fluorescence; note: % of control where 0% means no effect; nearly all actives have a fitted effect of over 55% in size
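Parental HEK 293 cells stably expressing a cAMP-gated CNG channel were loaded with membrane potential dye containing 100 uM RO 20-1724 for 60 min. Compound added for 30 min; depolarization read as fluorescence intensity at 590 nm.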
Peg3 imprint: qHTS Assay for Compounds that Induce Erasure of Genomic Imprints. Potency, µM (titrated, usually from 60.7 µM), for the others: at the top dose activity change, positive = activation, hits mostly activators. mouse ES Peg3-LacZ reporter, beta-gal luminescence, 40 h. 110,000 compounds, 0.02% hits. AID 1948, 2009
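Imprint erasure is scored as LacZ activity from the silenced maternal Peg3 allele in feeder-free female ES cells cultured 40 h with LIF. Luminescence is normalized to in-plate negative controls and fitted to the Hill equation.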
TSHR agonist: qHTS Assay for Agonists of the Thyroid Stimulating Hormone Receptor. Thyrotropin receptor (Homo sapiens), P16473. HEK293-CNG-TSHR cells (CNG channel as cAMP sensor), membrane potential dye, cAMP. Potency, µM (titrated, usually from 57.1 µM), inactives show at the highest dose activation, most hits filed as activators. 73,000 compounds, 0.48% hits. AID 926, 2007; active = well fitted activation curve with a large enough effect in the main read-out, with a control signal flat, not every such curve was filed as active; inconclusive = small, poorly fitted or top-dose-only effect, or a change in a side signal; inactive = no such curve, though single readings can be large or run the other way; % of control where 0% means no effect;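 note: the control signal comes from parental cells without the receptor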
Target sequence (P16473 whole entry, looked up): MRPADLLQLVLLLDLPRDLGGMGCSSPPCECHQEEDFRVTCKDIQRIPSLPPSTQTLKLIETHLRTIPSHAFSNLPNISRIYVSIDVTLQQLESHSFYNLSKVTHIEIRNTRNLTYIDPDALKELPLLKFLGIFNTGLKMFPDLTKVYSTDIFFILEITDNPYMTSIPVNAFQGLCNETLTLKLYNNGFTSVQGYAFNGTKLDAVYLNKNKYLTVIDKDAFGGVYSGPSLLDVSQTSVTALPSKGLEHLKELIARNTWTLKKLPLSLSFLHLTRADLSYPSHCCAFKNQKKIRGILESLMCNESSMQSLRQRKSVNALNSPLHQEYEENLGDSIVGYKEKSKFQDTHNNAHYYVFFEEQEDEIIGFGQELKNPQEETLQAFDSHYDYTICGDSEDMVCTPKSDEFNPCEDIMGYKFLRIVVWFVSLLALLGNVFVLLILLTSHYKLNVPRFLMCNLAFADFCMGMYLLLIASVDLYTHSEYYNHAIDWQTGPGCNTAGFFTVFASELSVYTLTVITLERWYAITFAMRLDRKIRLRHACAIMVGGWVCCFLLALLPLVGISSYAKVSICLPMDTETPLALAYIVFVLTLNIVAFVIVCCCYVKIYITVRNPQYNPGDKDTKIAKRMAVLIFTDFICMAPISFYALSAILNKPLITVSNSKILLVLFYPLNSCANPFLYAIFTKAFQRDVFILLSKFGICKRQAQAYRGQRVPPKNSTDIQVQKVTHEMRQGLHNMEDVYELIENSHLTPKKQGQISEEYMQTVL
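HEK 293 cells stably expressing TSHR and a cAMP-gated CNG channel; parental CNG-only cells as counterscreen. Cells preloaded 60 min with membrane potential dye plus 100 uM RO 20-1724, then compound 30 min; fluorescence read at 590 nm.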
* hit, by the source's call; u = inconclusive; x = no result given; [ ] = another dose, or the depositor's remark. Unless noted, calls come from the whole dose curve; as a rule, active = well fitted activation curve with a large enough effect; inconclusive = small, poorly fitted or top-dose-only effect; inactive = no such curve, though single readings can be large or run the other way. Potency is the fitted concentration of half-maximal effect.

SMILES | HEK293 cAMP cs | Peg3 imprint | TSHR agonist
CC(=O)Nc1ccc(NC(=O)c2ccc3c(c2)N(Cc2cccc(Cl)c2)C(=O)c2ccccc2S3=O)cc1 (centres undefined) | x | -11%[10.9 µM] | x
CCOC(=O)c1oc2ccccc2c1CSc1nnc(-c2ccco2)o1 | u | -5% | u
CCOC(=O)CSc1nc2ccccc2c(=O)n1CCc1ccc(OC)c(OC)c1 | x | -11%[10.9 µM] | x
CCOC(=O)Cc1csc(NC(=O)COc2ccc(N(C)S(=O)(=O)c3cccs3)cc2)n1 | 13µM* | 0% | u
COC(=O)C1(Cc2ccccc2)C=C2C(=C(c3ccccc3)C(=O)C2C)CN1 (centres undefined) | 32µM* | -12% | u
COc1ccc(C2=C(Nc3ccc(Br)c(C)c3)c3ccccc3C2=O)cc1 | x | -9%[10.9 µM] | x
O=C(CN1C(=O)NC2(CCCCCC2)C1=O)c1ccc2c(c1)OCCO2 | 10µM* | -4% | u
CCc1ccc(NC(=O)C(Cc2ccccc2)NS(=O)(=O)c2ccc3c(c2)c(=O)n(C)c(=O)n3C)cc1 (centres undefined) | x | 1%[10.9 µM] | x
Cc1ccc(NC(=O)N2CCC(n3c(C)nc4cccnc43)CC2)c(Cl)c1 | x | -9%[10.9 µM] | x
CN(C)c1nc(-c2ccc3c(c2)OCO3)nc2ccccc12 | 12% | -8% | 22%
O=C(c1cccc(F)c1)N1CCN(c2cccc(Cl)c2)CC1 | 13% | -21% | 9%
O=C(NCCN1CCN(C(=O)NC2CCCCC2)CC1)NC1CCCCC1 | 16% | 2% | -3%
CC(=O)[C@H]1CC[C@@H]2[C@]1(C)CC=C1[C@@]23C=C[C@]2(C[C@H](O)CC[C@@]12C)[C@H](C(=O)O)[C@@H]3C(=O)O | x | 1%[10.9 µM] | x
C=CCn1c(C)cc(C(=O)CSc2nc3ccccc3o2)c1C | 25µM* | -31% | u
CC(c1ccco1)N(C(=O)C12CC3CC(CC(C3)C1)C2)c1ccccn1 (centres undefined) | u | -8% | u
COc1cc(Cn2c(-c3nonc3N)nc3ccccc32)ccc1C | 25µM* | -26% | u
COc1ccc(-c2cn3c(n2)sc2cc(C(=O)NCc4cccs4)ccc23)cc1 | x | -6%[10.9 µM] | x
O=C(CSc1nnc(Cc2ccccc2)n1Cc1ccco1)NC1CCCC1 | u | -20% | u
COc1ccc(C(=O)N(Cc2nc(-c3ccc(C)cc3)no2)C(C)C)cc1OC | 4%[11.4 µM] | -7% | 28%
CCN(CC)S(=O)(=O)c1ccc2c(c1)N(CC(=O)Nc1c(C)cc(C)cc1C)C(=O)CS2 | x | -10%[10.9 µM] | x
O=S(=O)(c1ccc(Cl)cc1)c1nc(-c2cccs2)oc1N1CCCCC1 | x | 3%[10.9 µM] | x
CCC(C(=O)NCc1ccco1)N(C(=O)CNS(=O)(=O)c1ccc(C)cc1)c1ccccc1OC (centres undefined) | 16µM* | -11% | u
COc1ccc(OC)c(CCNC(=O)CS(=O)(=O)Cc2nc(-c3ccccc3C)oc2C)c1 | 16µM* | -12% | u
O=C(c1ccco1)N(Cc1cccnc1)c1nc2ccc(F)cc2s1 | x | -18%[10.9 µM] | x
COc1cccc(-c2ccc3ncnc(N(C)Cc4ccco4)c3c2)c1 | 16µM* | 4% | u
SMILES | HEK293 cAMP cs | Peg3 imprint | TSHR agonist
Cc1noc(C)c1COC(=O)c1ccccc1Oc1ccccc1 | 32µM* | -8% | u
COc1ccc(S(=O)(=O)Nc2ccc3c(c2)OCO3)cc1C(=O)O | 32µM* | x | u
O=C(CSc1nc2c([nH]c3ccccc32)c(=O)n1-c1ccccc1)Nc1ccc2c(c1)OCO2 | x | 6%[10.9 µM] | x
CCC(c1nnnn1C1CCCC1)N(Cc1cccs1)Cc1cc2cc(C)ccc2[nH]c1=O (centres undefined) | 25% | -6% | x
N#Cc1cccc(-c2nccc(-n3ccnc3)n2)c1 | -14% | 4% | -10%
CCOC(=O)c1ccccc1NC(=O)CSc1nnnn1C1CCCCC1 | 32µM* | -13% | u
COc1ccccc1CNC(=O)c1cccc(-c2ccccc2OC)n1 | x | -3% | x
Cc1cc(C)c(NC(=O)CN2C(=O)NC3(CCCCC3)C2=O)c(C)c1 | 1% | -4% | 4%
Cc1ccc(C)c(NC(=O)c2ccc3c(c2)N(Cc2ccc(F)cc2)C(=O)CS3=O)c1 (centres undefined) | 32µM* | -18% | u
CCOc1ccc(CCNC(=O)CSc2nnnn2-c2ccc(C)cc2C)cc1OCC | x | -13%[10.9 µM] | x
CCc1ccc(-c2nn(CC(=O)NC3CCCC3)c3c2cnc2ccc(C)cc23)cc1 | x | -10%[10.9 µM] | x
COc1cc(Cl)c(C)cc1NC(=O)CSc1nc2c(c(=O)[nH]1)CCCC2 | x | 27%[10.9 µM] | x
CCOc1ccc2[nH]c(=O)c(CN(Cc3ccco3)Cc3nnnn3Cc3ccccc3)cc2c1 | 32µM* | -10% | u
CC(=O)c1ccc(-n2nnnc2SCC(=O)N2CCc3ccccc3C2)cc1 | 14% | -10% | 14%
COc1cccc(CNC(=O)C(NS(=O)(=O)c2ccc3c(c2)oc(=O)n3C)C(C)C)c1 (centres undefined) | x | -7%[10.9 µM] | x
CC(=O)Nc1ccccc1OCC(=O)c1cc(C)n(Cc2cccs2)c1C | 10µM* | -14% | u
Fc1ccc(-c2nn3c(C4COc5ccccc5O4)nnc3s2)cc1 (centres undefined) | u | -4% | u
Cc1ccccc1CN1CCc2nc(Nc3ccc4c(c3)OCCO4)ncc2C1 | x | -28%[10.9 µM] | x
C[C@@H](C(=O)NCCF)[C@H]1C[C@]1(C)[C@H](NC(=O)OCc1ccccc1)c1ccccc1 | 16µM* | -13% | u
[N-]=[N+]=N[C@@H]1[C@H](O)[C@H](CO)O[C@@H]1n1cnc2c(N)ncnc21 | 0%[11.4 µM] | 10%[10.9 µM] | 0%[11.4 µM]
Oc1cc(O)cc(/C=C\c2ccc(O)c(O)c2)c1 | -9% | x | 2%
Cc1cc(C)n(-c2nc3ccccc3nc2N2CCCCCC2)n1 | 20µM* | -19% | u
Cc1nnsc1NC(=O)OCC(C)C | 13µM* | -20% | u
O=C1CSC(c2cn(-c3ccccc3)nc2-c2cc3ccccc3oc2=O)N1Cc1ccco1 (centres undefined) | 29% | -18% | x
CCC(=O)N1CCc2cc(S(=O)(=O)NCCC(=O)Nc3cc(C)ccc3OC)ccc21 | x | 16%[10.9 µM] | x
SMILES | HEK293 cAMP cs | Peg3 imprint | TSHR agonist
CCCN(C(=O)NCc1noc2ccc(C)cc12)c1ccc(Cl)c(Cl)c1 | x | -11%[10.9 µM] | x
FC(F)(F)c1cccc(N2CCN(c3nnnn3-c3ccccc3)CC2)c1 | 32µM* | -10% | u
CNc1ncnc2c1ncn2[C@@H]1O[C@H](CO)[C@@H](O)[C@@H]1O | u | 6%[16.8 µM] | u
Cc1ccc2oc(C(=O)Nc3cccc(-c4nc5ccccc5s4)c3)c(C)c2c1 | x | 10%[10.9 µM] | x
O=C(c1ccc(Cc2nc3ccccc3[nH]2)cc1)N1CCCCC1 | -19% | x | 1%
COc1ccccc1CNC(=O)CCCc1nnc2n(CC(C)C)c(=O)c3sccc3n12 | x | 12%[10.9 µM] | x
O=C(CCN1C(=O)COc2ccccc21)NCc1ccco1 | 4% | 4% | x
Cc1cccc(C(=O)N2CCc3cc(CNC(=O)c4ccco4)ccc32)c1 | x | 5%[10.9 µM] | x

Source: PubChem (National Center for Advancing Translational Sciences (NCATS))
